Data reported in PubChem BioAssay (NCI).
“And” between values parts separate entries of the source, which are not always exact repeats. Equal entries are not always repeated. The panel holds about 83,000 compounds, 20% with a hit somewhere; the sample as a whole holds those more often.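 Cell lines were cultured in 96-well plates, exposed to a single compound concentration, and assessed for percent growth 48 hours later.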 The source made the active and inactive calls. How the source made its calls: active means growth percent below 10; inactive means the rest.

Tests used:
Assay in all cases: NCI-60 one-dose screen, 48 h (100 = growth as untreated, 0 = no growth, -100 = all killed)
Details in all cases: 10 µM unless noted
HCT-15 colon = system: HCT-15 colon
HT29 colon = system: HT29 colon
SNB-75 CNS = system: SNB-75 CNS
SNB-19 CNS = system: SNB-19 CNS
U251 CNS = system: U251 CNS
PC-3 prostate = system: PC-3 prostate
SK-MEL-5 melanoma = system: SK-MEL-5 melanoma
UACC-62 melanoma = system: UACC-62 melanoma
LOX IMVI melanoma = system: LOX IMVI melanoma
SK-MEL-28 melanoma = system: SK-MEL-28 melanoma

Measured: growth

COc1ccccc1/C=C1\COc2ccc(O)cc2C1=O
inactive: HCT-15 colon 48.7% | HT29 colon 51.6% | SNB-75 CNS 96% | SNB-19 CNS 90.6% | U251 CNS 62.3% | PC-3 prostate 75.8% | SK-MEL-5 melanoma 66.5% | UACC-62 melanoma 69.1% | LOX IMVI melanoma 34.6% | SK-MEL-28 melanoma 101%

N#Cc1c(-c2cccc(F)c2)cc(-c2cccnc2)[nH]c1=O
inactive: HCT-15 colon 104% | HT29 colon 104% | SNB-75 CNS 97.1% | SNB-19 CNS 99.9% | U251 CNS 101% | PC-3 prostate 101% | SK-MEL-5 melanoma 104% | UACC-62 melanoma 97.5% | LOX IMVI melanoma 98.8% | SK-MEL-28 melanoma 104%

CCN(CC)/C([O-])=c1\cccc\c1=C1\N=C(c2ccccc2)N=C1[n+]1ccc(-c2ccccc2)cc1
inactive: HCT-15 colon 101% | HT29 colon 106% | SNB-75 CNS 93.7% | SNB-19 CNS 99.5% | U251 CNS 97.7% | PC-3 prostate 92.8% | SK-MEL-5 melanoma 93.8% | UACC-62 melanoma 93.6% | LOX IMVI melanoma 91.6% | SK-MEL-28 melanoma 106%

C=C(C)[C@@H]1CC[C@]2(C(=O)N3CCN(C)CC3)CC[C@]3(C)[C@H](CC[C@@H]4[C@@]5(C)CC(CCCNC(C)=O)(CCCNC(C)=O)[C@H](OC(C)=O)C(C)(C)[C@@H]5CC[C@]43C)[C@@H]12
inactive: HCT-15 colon 86.8% | HT29 colon 83% | SNB-75 CNS 89.2% | SNB-19 CNS 99% | U251 CNS 98.2% | PC-3 prostate 74.9% | SK-MEL-5 melanoma 91.5% | UACC-62 melanoma 99.3% | LOX IMVI melanoma 97.8% | SK-MEL-28 melanoma 103%

Cn1ccnc1CN1CCSC(C(=O)Nc2ccccc2)C1 (stereo not given)
inactive: HCT-15 colon 95.4% | HT29 colon 95.1% | SNB-75 CNS 79.5% | SNB-19 CNS 93% | U251 CNS 93.1% | PC-3 prostate 92.3% | SK-MEL-5 melanoma 95.4% | UACC-62 melanoma 87.7% | LOX IMVI melanoma 98.7% | SK-MEL-28 melanoma 100%

O=C(Nc1ccc(Cl)c(Cl)c1)Nc1ccc(Cl)c(Cl)c1
-16.7% (active) and 18.2% (inactive): HCT-15 colon
-62% (active) and 26.5% (inactive): SNB-19 CNS
-94.2% (active) and 38.3% (inactive): SNB-75 CNS
-89.2% (active) and 12.2% (inactive): UACC-62 melanoma
-97.2% (active) and 34.6% (inactive): SK-MEL-5 melanoma
active: HT29 colon -82.6% and 7.52% | LOX IMVI melanoma -89.4% and 9.39%
-78.8% (active) and 34.9% (inactive): SK-MEL-28 melanoma
-80.2% (active) and 11.1% (inactive): PC-3 prostate
-84.3% (active) and 13.3% (inactive): U251 CNS

Cc1c(O)c(O)cc2c3c(oc12)CC(c1ccc2c(c1)OCO2)CC3=O (stereo not given)
inactive: HCT-15 colon 64.5% | HT29 colon 94.3% | SNB-75 CNS 87.8% | SNB-19 CNS 101% | U251 CNS 100% | PC-3 prostate 81.1% | SK-MEL-5 melanoma 82.1% | UACC-62 melanoma 53.4% | LOX IMVI melanoma 59.7% | SK-MEL-28 melanoma 105%

C#CCOc1cccc(Nc2ncc3ncn(C4CCN(C(=O)CCl)C4)c3n2)c1 (stereo not given)
inactive: HT29 colon 23.4% [6.25 µM] | SNB-75 CNS 72.6% [6.25 µM] | SNB-19 CNS 64.6% [6.25 µM] | U251 CNS 43.2% [6.25 µM] | PC-3 prostate 74.9% [6.25 µM] | SK-MEL-5 melanoma 39.1% [6.25 µM] | UACC-62 melanoma 44.8% [6.25 µM] | SK-MEL-28 melanoma 78% [6.25 µM]
active: HCT-15 colon 6.97% [6.25 µM] | LOX IMVI melanoma -55.1% [6.25 µM]

CCCCC1=C(Br)C(=O)c2nc(C)ccc2C1=O
inactive: HCT-15 colon 95.5% | HT29 colon 107% | SNB-75 CNS 84.4% | SNB-19 CNS 92.5% | U251 CNS 89.6% | PC-3 prostate 80.3% | SK-MEL-5 melanoma 92.6% | UACC-62 melanoma 84.9% | LOX IMVI melanoma 89.1% | SK-MEL-28 melanoma 105%

N=C1/C(=C2\NC3C=CC=CC3S2)C(c2ccc(Cl)cc2)C2C(=O)N(c3ccccc3)C(=S)N12 (stereo not given)
inactive: HCT-15 colon 110% | HT29 colon 107% | SNB-75 CNS 106% | SNB-19 CNS 96.6% | U251 CNS 101% | PC-3 prostate 94.3% | SK-MEL-5 melanoma 99.4% | UACC-62 melanoma 94.1% | LOX IMVI melanoma 98.2% | SK-MEL-28 melanoma 103%

CN(Cc1ccccc1)c1nc(Cl)c(C2CC(c3ccc4c(c3)OCO4)=NN2c2cc(Cl)cc(Cl)c2)s1 (stereo not given)
inactive: HCT-15 colon 98.7% | HT29 colon 97.8% | SNB-75 CNS 78.5% | SNB-19 CNS 106% | U251 CNS 98.1% | PC-3 prostate 93.5% | SK-MEL-5 melanoma 97.4% | UACC-62 melanoma 96.6% | LOX IMVI melanoma 96.6% | SK-MEL-28 melanoma 99%

COc1ccc(C(CC(=O)c2ccc3c(c2)OCO3)C(=O)O)cc1OC (stereo not given)
inactive: HCT-15 colon 122% and 109% | HT29 colon 103% and 96.3% | SNB-75 CNS 110% and 88.3% | SNB-19 CNS 110% and 97.6% | U251 CNS 102% | PC-3 prostate 87.4% and 105% | SK-MEL-5 melanoma 108% and 102% | UACC-62 melanoma 111% and 112% | LOX IMVI melanoma 95.6% and 98.4% | SK-MEL-28 melanoma 122% and 106%

O=C(Cn1cc(CN2CCN(c3ccnc4cc(Cl)ccc34)CC2)nn1)Nc1cccc([N+](=O)[O-])c1
inactive: HCT-15 colon 102% | HT29 colon 101% | SNB-75 CNS 83.4% | SNB-19 CNS 90.3% | U251 CNS 81.6% | PC-3 prostate 58.5% | SK-MEL-5 melanoma 70.1% | UACC-62 melanoma 70.8% | LOX IMVI melanoma 85.1% | SK-MEL-28 melanoma 104%

C=C1CC[C@@H]2[C@](C)(COC(C)=O)[C@H](OC(C)=O)CC[C@@]2(C)[C@@H]1CC(Nc1ccc(S(=O)(=O)Nc2nccs2)cc1)C1=CCOC1=O (stereo not given in full)
inactive: SNB-75 CNS 28.3% | SNB-19 CNS 49.1% | PC-3 prostate 21.8% | SK-MEL-5 melanoma 31.4% | UACC-62 melanoma 21.2%
active: HCT-15 colon -39.2% | HT29 colon -42.7% | U251 CNS 4.21% | LOX IMVI melanoma -88.3% | SK-MEL-28 melanoma -16.3%

O=C1OCC2=C1C(c1cccc(C(F)(F)F)c1)c1cc3c(cc1N2CCO)CCC3 (stereo not given)
active: HCT-15 colon 6.24% | HT29 colon 1.24% | SK-MEL-5 melanoma 0.201%
inactive: SNB-75 CNS 46% | SNB-19 CNS 23% | U251 CNS 12.4% | PC-3 prostate 21.7% | UACC-62 melanoma 41.7% | LOX IMVI melanoma 16.5% | SK-MEL-28 melanoma 52.8%

Brc1ccc(/C=C(/C2=NCCN2)n2ccc3ccccc32)cc1
inactive: HCT-15 colon 73.7% | HT29 colon 65.1% | SNB-75 CNS 33% | SNB-19 CNS 85.1% | U251 CNS 65.6% | PC-3 prostate 45% | SK-MEL-5 melanoma 73.4% | UACC-62 melanoma 75.8% | LOX IMVI melanoma 50.5% | SK-MEL-28 melanoma 100%

O=C(N/N=C/c1ccc(O)cc1O)c1cccc(Nc2ccnc(C(F)(F)F)c2)c1
active: UACC-62 melanoma -8.61%
inactive: HCT-15 colon 27.3% | HT29 colon 41.6% | SNB-75 CNS 32.2% | SNB-19 CNS 35.5% | U251 CNS 32.1% | PC-3 prostate 61% | SK-MEL-5 melanoma 33.7% | LOX IMVI melanoma 13.7% | SK-MEL-28 melanoma 31.1%

CC1=CC(C)(C)NC(=S)N1c1ccc(Cl)cc1
inactive: HCT-15 colon 96.9% and 88.8% | HT29 colon 103% | SNB-75 CNS 91.3% and 108% | SNB-19 CNS 96.7% and 96.9% | U251 CNS 98.7% and 102% | PC-3 prostate 94% and 85.1% | SK-MEL-5 melanoma 100% and 103% | UACC-62 melanoma 94.6% and 84.9% | LOX IMVI melanoma 95.2% and 97.7% | SK-MEL-28 melanoma 101% and 105%

Cc1ccc(C(=O)Nc2nc3c(s2)CN(Cc2ccccc2)CC3)cn1
inactive: HCT-15 colon 49.5% | HT29 colon 59.1% | SNB-75 CNS 66.9% | SNB-19 CNS 92.3% | U251 CNS 92.9% | PC-3 prostate 74.1% | SK-MEL-5 melanoma 79.3% | UACC-62 melanoma 74.5% | LOX IMVI melanoma 87% | SK-MEL-28 melanoma 94.3%

N#Cc1cc(-c2ccnc(Nc3ccc(NC(=O)CCl)cc3)n2)ccc1N1CCCC1
active: HCT-15 colon -45.7% | HT29 colon -56.9% | SNB-75 CNS -17.5% | SNB-19 CNS 5.98% | U251 CNS -33.1% | PC-3 prostate 8.3% | SK-MEL-5 melanoma -96% | UACC-62 melanoma -71.3% | LOX IMVI melanoma -84.8% | SK-MEL-28 melanoma -52.4%

CC(=O)N1N=C(c2ccc(F)cc2)CC1c1sc(N(C)Cc2ccccc2)nc1Cl (stereo not given)
inactive: HCT-15 colon 88.5% | HT29 colon 94.4% | SNB-75 CNS 92.3% | SNB-19 CNS 101% | U251 CNS 98.5% | PC-3 prostate 86.3% | SK-MEL-5 melanoma 103% | UACC-62 melanoma 81.2% | LOX IMVI melanoma 96.4% | SK-MEL-28 melanoma 114%
